# Experimental data reported in PubChem BioAssay (NCATS).
# Inconclusive results are not listed. A call without a number means that no potency is given here. A number with no mark means an inactive call. Activity calls are given as the source filed them. Calls come from the whole dose curve; as a rule, active = well fitted curve in the direction sought with a large enough effect; inconclusive = small, poorly fitted or top-dose-only effect, or another doubt; inactive = no such curve, though single readings can be large; an effect the other way counts as inactive or inconclusive.
# Key:
# [1] = target: Cellular tumor antigen p53 (Homo sapiens) (UniProt P04637); assay: Primary qHTS for small molecule compounds that upregulate eGFP-tagged delta133p53alpha (in N-terminal) cells. (AID 2060322); settings: NCI-H358 eGFP-delta133p53alpha fluorescence, 24 h; activation: hits give high values; note: nearly all actives have a fitted effect of over 75% in size; note: potency is the fitted concentration of half-maximal effect; for activation: series mostly up to about 56 µM
# Procedure, shortened: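 NCI-H358 cells pre-induced 24 h with 10 ng/ml doxycycline to express N-terminal eGFP-delta133p53alpha, then dosed 24 h at 37C without doxycycline; fixed, Hoechst-stained, GFP intensity by laser scanning cytometry, normalized to DMSO (0%) and 57.5 uM 5-azacytidine (100%).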
# [2] = target: Aldehyde dehydrogenase, mitochondrial (Homo sapiens) (UniProt P05091); assay: qHTS for Inhibitors of the Aldehyde Dehydrogenase Family (ALDH2) Primary screen (AID 2061308); note: nearly all actives have a fitted effect of over 55% in size
# [3] = target: Retinaldehyde dehydrogenase 3 (Homo sapiens) (UniProt P47895); assay: qHTS for Inhibitors of the Aldehyde Dehydrogenase Family (ALDH1A3) Primary screen (AID 2061315)
# Chain of Cellular tumor antigen p53 (Homo sapiens) (P04637 whole entry, looked up): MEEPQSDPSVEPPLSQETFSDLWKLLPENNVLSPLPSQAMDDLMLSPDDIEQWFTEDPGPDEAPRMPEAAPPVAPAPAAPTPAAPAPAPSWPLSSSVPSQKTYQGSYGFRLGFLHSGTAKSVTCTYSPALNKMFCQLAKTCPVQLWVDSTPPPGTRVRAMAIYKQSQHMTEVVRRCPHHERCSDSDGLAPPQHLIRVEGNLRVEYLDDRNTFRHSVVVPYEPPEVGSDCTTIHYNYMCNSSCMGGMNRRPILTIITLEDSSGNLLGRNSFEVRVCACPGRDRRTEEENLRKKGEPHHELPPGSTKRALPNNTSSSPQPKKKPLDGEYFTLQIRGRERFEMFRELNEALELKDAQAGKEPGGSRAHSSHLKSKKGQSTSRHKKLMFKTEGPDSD
Compound,activation [1],Potency [2],Potency [3],Potency [1]
CC1(C)CCCC2(C)c3c4c(c(=O)oc(=O)c3=CCC12)=CCC1C(C)(C)CCCC41C (stereo not given),-8.04%,inactive,inactive,
O=[N+]([O-])c1ccc(Oc2ccc3c(c2)CCC(c2ccccc2)O3)nc1 (stereo not given),2.33%,inactive,inactive,
CC(C)CC(=O)OC[C@H]1O[C@@](COC(=O)CC(C)C)(O[C@H]2O[C@H](CO)[C@@H](O)[C@H](O)[C@H]2O)[C@@H](OC(=O)CC(C)C)[C@@H]1OC(=O)CC(C)C,-0.763%,inactive,inactive,
COC(=O)C1=C2Nc3ccccc3C23CCN2CCCC(C(C)O)(C1)C23 (stereo not given),18.8%,inactive,inactive,
C/C=C(\C)C(=O)OC1C(C)C2(O)C3C=C(C)C(=O)C3CC(CO)=CC2C2C(C)(C)C12OC(C)=O (stereo not given),-19.8%,inactive,inactive,
C[C@H](Oc1ccc(S(C)(=O)=O)cc1C(=O)N1CCN(c2ncc(C(F)(F)F)cc2F)CC1)C(F)(F)F,4.46%,inactive,inactive,
O=C(N/N=C/c1ccc(O)c(O)c1)c1cc2ccccc2cc1O,4.33%,inactive,inactive,
Fc1cccc(CN(C2=NCCN2)c2c(Cl)cccc2Cl)c1,-15%,inactive,inactive,
C=C(C(=O)O)C1CC2=C(C)C(=O)CC2C(C)CC1O (stereo not given),,inactive,inactive,12 µM (active)
C=C1C(=O)O[C@@H]2/C=C(\CO)CC/C=C(/C=O)C[C@H](O)[C@@H]12,,inactive,inactive,26.9 µM (active)
